Measured values reported in PubChem BioAssay (EPA / NIEHS).
Records with an inconclusive call do not appear. Activity calls are given as the source filed them. How the source made its calls: active means hit-call score of the fitted dose curve at least 0.9, where 1 is the maximum; inconclusive means response in the unintended direction; inactive means score below 0.9.

Target: human Peroxisome Proliferator-activated Receptor alpha (PPARa), PPARA (gene 5465) (UniProt Q07869)
Experiment: ATG_PPARa_TRANS: Attagene TRANS-FACTORIAL HepG2 Assay for human Peroxisome Proliferator-activated Receptor alpha (PPARa) (AID 2283001);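 on AC50: potency for gain of reporter signal over DMSO so agonist or activator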
Method: ATG_TRANS is a cell-based, multiplexed-readout assay that uses HepG2, a human liver cell line, with measurements taken at 24 hours after chemical dosing in a 24-well plate.ATG_PPARa_TRANS is one of 30 assay component(s) measured or calculated from the ATG_TRANS assay. It is designed to make measurements of mRNA induction, a form of inducible reporter, as detected with fluorescence intensity signals by Reverse transcription polymerase chain reaction (RT-PCR) and Capillary electrophoresis technology.Data from the assay component ATG_PPARa_TRANS was analyzed into 1 assay endpoint. This assay endpoint, ATG_PPARa_TRANS, was analyzed in the positive analysis fitting direction relative to DMSO as the negative control and baseline of activity. Using a type of inducible reporter, measures of mRNA for gain-of-signal activity can be used to understand the reporter gene at the transcription factor-level as they relate to the gene PPARA. Furthermore, this assay endpoint can be referred to as a primary readout, because this assay has produced multiple assay endpoints where this one serves a reporter gene function. To generalize the intended target to other relatable targets, this assay endpoint is annotated to the nuclear receptor intended target family, where the subfamily is non-steroidal.
Human liver HepG2 cells are transiently transfected with multiple reporter transcription units (MRTUs) in 6-well plates using FuGene 6 reagent (Roche; 3 ml FuGene/1 mg DNA). The MRTU constructs are regulated by a cis-regulating element (promoter). […] A major difference between the CIS and TRANS system is that in CIS activities of endogenous TFs are measured, whereas the TRANS assay evaluates changes in activities of exogenous, chimeric NR-Gal4 proteins. […] At the end of 24 hour incubation, total RNA was isolated using TriZol reagent (Invitrogen). The isolated RNA is then reverse-transcribed using oligo(dT) primer and Mo-MLV reverse transcriptase (Invitrogen) with DNAse I (Ambion) treatment for 30 min. The one-tenth of the produced cDNA was amplified by PCR using Taq DNA polymerase (Invitrogen) and two reporter sequence-specific primers. The PCR products were fluorescently labeled by primer extension with 6-arboxyfluorescein (6-FAM) 5'-labeled reporter sequence-specific primer (2 min at 95 C, 20 s at 68 C and 10 min at 72 C) and these products were digested with 5U of HpaI (New England Biolabs) for 2h at 37 C. The fragments were purified using Qiaquick PCR columns (Qiagen), analyzed on an ABI 3130xL genetic analyzer (Applied Biosystems) with peak positions identified by using a set of X-rhodamine (ROX)-labeled MapMarker1000 molecular weight standards (BioVentures). The raw capillary electrophoresis data was processed using Attagraph software (Attagene).

Chain of human Peroxisome Proliferator-activated Receptor alpha (PPARa), PPARA (gene 5465) (Q07869 whole entry, looked up): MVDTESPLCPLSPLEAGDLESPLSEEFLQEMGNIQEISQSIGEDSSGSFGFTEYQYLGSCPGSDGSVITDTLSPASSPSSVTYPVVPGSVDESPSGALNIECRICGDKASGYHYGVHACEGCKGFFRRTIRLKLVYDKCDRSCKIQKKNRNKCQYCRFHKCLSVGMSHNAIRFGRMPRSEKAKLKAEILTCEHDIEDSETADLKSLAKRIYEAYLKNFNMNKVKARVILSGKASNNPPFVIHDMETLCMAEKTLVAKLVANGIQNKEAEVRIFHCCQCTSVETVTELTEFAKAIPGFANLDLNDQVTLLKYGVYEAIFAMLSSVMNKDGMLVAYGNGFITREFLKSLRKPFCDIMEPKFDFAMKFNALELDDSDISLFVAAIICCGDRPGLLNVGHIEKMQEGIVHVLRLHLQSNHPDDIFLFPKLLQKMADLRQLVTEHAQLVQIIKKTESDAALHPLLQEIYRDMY

Row | SMILES | outcome | AC50
1 | Nc1ccc(O)c([N+](=O)[O-])c1 | inactive | 
2 | C=C(C)C(=O)OCCCCCCCCCCCC | inactive | 
3 | CCOC(=O)c1ccccc1C | inactive | 
4 | CCCCCCC=O | inactive | 
5 | C=CC(=O)O[C@H]1C[C@@H]2CC[C@@]1(C)C2(C)C | inactive | 
6 | O=C(O)CCC(=O)O | inactive | 
7 | CC1(C)CCC[C@]2(C)[C@H]3CC(=O)O[C@]3(C)CC[C@@H]12 | inactive | 
8 | CC(CCC(=O)O)(c1ccc(O)cc1)c1ccc(O)cc1 | inactive | 
9 | C=CC(=O)OCC(C)OCC(C)OCC(C)OC(=O)C=C (stereo not given) | inactive | 
10 | CCN(CC)c1cccc(C)c1 | inactive | 
11 | CC(=O)OCCc1ccccc1 | inactive | 
12 | CCOC(=O)/C=C\C(=O)OCC |  | 49.6 µM (active)
13 | CC(=O)c1ccc(S(=O)(=O)NC(=O)NC2CCCCC2)cc1 | inactive | 
14 | CCCCC(CC)COC(=O)/C=C/c1ccc(OC)cc1 (stereo not given) | inactive | 
15 | O=C(O[C@@H]1Cc2c(O)cc(O)cc2O[C@@H]1c1cc(O)c(O)c(O)c1)c1cc(O)c(O)c(O)c1 | inactive | 
16 | CCCCCCCCCC[N+](C)(CCCCCCCCCC)CCC[Si](OC)(OC)OC | inactive | 
17 | C=C[Si](OCCOC)(OCCOC)OCCOC | inactive | 
18 | Nc1ccc(Cl)c(N)c1 | inactive | 
19 | CCCCCCCCCCCC(=O)N(C)CC(=O)O |  | 7.45 µM (active)
20 | Oc1ccc(/C=C/c2cc(O)cc(O)c2)cc1 | inactive | 

Row | SMILES | outcome | AC50
21 | CCCCCCCCCCCCC | inactive | 
22 | CCC1(C)C(=O)N(Cl)C(=O)N1Cl (stereo not given) | inactive | 
23 | O=C(OCc1ccccc1)c1ccc(O)cc1 | inactive | 
24 | CC(=O)CCC=C(C)C | inactive | 
25 | CCCCCCCCCCCCc1ccc(O)cc1 | inactive | 
26 | CCCCCC1=CCCC1=O | inactive | 
27 | CCCCOCCOC(=O)COc1ccc(Cl)cc1Cl | inactive | 
28 | CCCCCCCC(=O)OCC(COC(=O)CCCCCCC)OC(=O)CCCCCCC | inactive | 
29 | CCC(C)C(=O)OCCc1ccccc1 (stereo not given) | inactive | 
30 | CCC(C)C(=O)OC (stereo not given) | inactive | 
31 | C=CC(=O)NC(C)(C)C | inactive | 
32 | CC(=O)CCC1=C(C)CCCC1(C)C | inactive | 
33 | C=CC(C)(CCC=C(C)C)OC(=O)C=Cc1ccccc1 (stereo not given) | inactive | 
34 | O=C(C=Cc1ccccc1)OCCc1ccccc1 | inactive | 
35 | Cc1c(C(=O)c2c[nH]n(C)c2=O)ccc(S(C)(=O)=O)c1C1=NOCC1 | inactive | 
36 | CCCc1ccc(O)c(OC)c1 | inactive | 
37 | Nc1nc(N)nc(-c2ccccc2)n1 | inactive | 
38 | Clc1cc(Cl)c(Cl)c(Cl)c1Cl | inactive | 
39 | CC(C)CCOCc1ccccc1 | inactive | 
40 | Oc1ccc(-c2ccccc2)c(Cl)c1 |  | 41.1 µM (active)
